# Assay results taken from PubChem BioAssay (NCATS).
# Records with an inconclusive call do not appear. Activity calls are given as the source filed them. Calls follow the shape of the full dose curve.
# Biological target: Nucleoprotein (Lymphocytic choriomeningitis virus (strain Armstrong)) (UniProt P09992)
# Assay: qHTS for Inhibitors of the Functional Ribonucleoprotein Complex (vRNP) of Lymphocytic Choriomeningitis Arenaviruses (LCMV): LCMV Primary Screen - GLuc reporter signal (AID 1347086); also: nearly all actives have a fitted effect of over 70% in size
# Conditions: LCMV minigenome vRNP cell assay, Gaussia luciferase reporter; series mostly up to 57.5 µM; activity change, negative = inhibition: at the top concentration
# % is scaled to controls: 0 for no effect and ±100 for the full control effect.
# Sequence of Nucleoprotein (Lymphocytic choriomeningitis virus (strain Armstrong)) (P09992 whole entry, looked up): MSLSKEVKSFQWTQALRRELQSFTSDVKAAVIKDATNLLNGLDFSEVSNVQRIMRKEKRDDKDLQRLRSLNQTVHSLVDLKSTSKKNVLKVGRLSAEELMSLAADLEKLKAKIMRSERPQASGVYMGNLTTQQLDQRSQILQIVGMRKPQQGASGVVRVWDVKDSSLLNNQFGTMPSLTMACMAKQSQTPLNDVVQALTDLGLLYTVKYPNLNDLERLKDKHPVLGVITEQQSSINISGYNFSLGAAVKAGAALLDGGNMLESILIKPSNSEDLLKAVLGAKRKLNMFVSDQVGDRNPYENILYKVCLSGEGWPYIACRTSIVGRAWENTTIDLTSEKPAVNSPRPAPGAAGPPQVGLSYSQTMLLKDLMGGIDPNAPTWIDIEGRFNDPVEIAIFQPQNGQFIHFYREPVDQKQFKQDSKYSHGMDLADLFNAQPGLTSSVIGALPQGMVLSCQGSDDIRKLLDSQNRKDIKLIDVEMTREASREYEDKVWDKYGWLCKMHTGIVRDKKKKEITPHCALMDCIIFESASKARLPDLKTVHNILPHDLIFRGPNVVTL
SMILES,"activity change, negative = inhibition",Potency
CN=C(NC#N)Nc1ccc(C2=NNC(=O)CC2C)cc1 (configuration not stated),18.2% (inactive),
O=C(OCc1ccccc1)c1ccccc1,3.58% (inactive),
CC(O)CCCCn1c(=O)c2c(ncn2C)n(C)c1=O (configuration not stated),-7.06% (inactive),
C=CCn1c(=O)n([C@@H]2O[C@H](CO)[C@@H](O)[C@H]2O)c2nc(N)[nH]c(=O)c21,-2.11% (inactive),
CC1COc2c(N3CCN(C)CC3)c(F)cc3c(=O)c(C(=O)O)cn1c23 (configuration not stated),,inactive
Cc1cc(=O)oc2cc(O[C@@H]3SC[C@@H](O)[C@H](O)[C@H]3O)ccc12,16.8% (inactive),
CN(C)CCOC(=O)COc1ccc(Cl)cc1,,inactive
CC(=O)OCC(=O)[C@@]1(O)CC[C@H]2[C@@H]3CCC4=CC(=O)C=C[C@]4(C)[C@@]3(F)[C@@H](O)C[C@@]21C,35.8% (inactive),
CC(=O)Oc1cccc2c1C(=O)c1c(OC(C)=O)cc(C(=O)O)cc1C2=O,-4.94% (inactive),
O=C(CCOCCOCCOCCOCCC(=O)Nc1c(I)cc(I)c(C(=O)O)c1I)Nc1c(I)cc(I)c(C(=O)O)c1I,0.0326% (inactive),
Nc1ncnc(Nc2ccccc2)n1,15.3% (inactive),
O=C(O)CCCCC1CCSS1 (configuration not stated),26.1% (inactive),
O=C(Oc1ccccc1)c1ccccc1O,8.84% (inactive),
CNCC(O)c1ccc(O)c(O)c1 (configuration not stated),,inactive
CCOc1cc(CC(=O)N[C@@H](CC(C)C)c2ccccc2N2CCCCC2)ccc1C(=O)O,13% (inactive),
C/C=C/C=N/NC(=O)c1ccncc1,9.37% (inactive),
CCCC(=O)Nc1ccc(O)c(C(C)=O)c1,18% (inactive),
c1ccc2sc(SSc3nc4ccccc4s3)nc2c1,1.36% [at 24.7 µM] (inactive),
NCCCCCC(=O)O,,inactive
CC(C)(C(=O)c1cccnc1)c1cccnc1,11.5% (inactive),
CCC1(C)CC(=O)NC1=O (configuration not stated),,inactive
COc1ccc(C2C(=O)c3ccccc3C2=O)cc1,11.1% (inactive),
